Measurements reported in the supplement of paper PMC10849652.
About 7,900 targets were measured; listed, in parts, are those with a hit and a random draw of the rest. About 0.6% of all pairs of compound and target were hits. A number with no mark means an inactive call.

Legend:
Assay in all cases: log2 fold change, soluble protein after heating vs DMSO (PISA); higher = thermal stabilisation; K562 cells, 10 uM, 30 min; active = over 0.2 and 3.5 SD of the protein, either way, in both replicates (recomputed)
erlotinib = compound: C#Cc1cccc(Nc2ncnc3cc(OCCOC)c(OCCOC)cc23)c1 [erlotinib]
How it was run: (§1)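 K562 cells at 2×10^6 cells/mL were given 10 μM compound for 30 min. Aliquots then went through 3 min of heating across 48°C-58°C, were pooled, and were extracted in PBS with 0.5% NP-40 at 4°C, and the supernatant after 21,000xg for 90 min was quantified by TMTpro 16plex LC-MS/MS with channel sums equalised. Thermal stability relative to control samples, from duplicates, is given as log2 fold change.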

[1] = compound: C/C(=N\NC(=O)C1=CC(=CC=C1)S(=O)(=O)N2CCOCC2)/C3=C(C=CC(=C3)Cl)O
How it was run: as §1

[2] = compound: C1=CC(=C(C=C1Cl)C2=NC3=NC=CN=C3C(=N2)NC4=CC=NC=C4)F
How it was run: as §1

[3] = compound: C1=CC(=CC=C1C2=NC3=C(N2)C=C(C=C3)C(=O)N)OC4=CC=C(C=C4)Cl
How it was run: as §1

[4] = compound: C1=CC2=C(C=CC(=C2)/C=C\3/C(=O)NC(=NCC4=CC=CS4)S3)N=C1
How it was run: as §1

[5] = compound: C1=CC2=NC=CN=C2C=C1/C=C/3\C(=O)NC(=O)S3
How it was run: as §1

[6] = compound: C1=CC=C(C=C1)C2=NC(=C(N2)C3=CC=NC=C3)C4=CC(=C(C=C4)Cl)O
How it was run: as §1

[7] = compound: C1=CC=C2C(=C1)C3=NNC4=CC=CC(=C43)C2=O
How it was run: as §1

[8] = compound: C1CCN(C1)C(=O)NC2=CC=CC(=C2)NC3=NC=C(C(=N3)NCCC4=CN=CN4)Br
How it was run: as §1

[9] = compound: C1CN(CCC1(CC2=CC=C(C=C2)Cl)N)C3=NC=NC4=C3C=CN4
How it was run: as §1

IRAK-1-4 Inhibitor I = compound: C1COCCN1CCN2C3=CC=CC=C3N=C2NC(=O)C4=CC(=CC=C4)[N+](=O)[O-] [IRAK-1-4 Inhibitor I]
How it was run: as §1

ibrutinib = compound: C=CC(=O)N1CCC[C@@H](n2nc(-c3ccc(Oc4ccccc4)cc3)c3c(N)ncnc32)C1 [ibrutinib]
How it was run: as §1

[10] = compound: CC(=O)c1cnc2ccc(-c3cc(Cl)c(O)c(Cl)c3)nc2c1N[C@H]1CC[C@H](CN(C)C)CC1
How it was run: as §1

ralimetinib = compound: CC(C)(C)Cn1c(N)nc2ccc(-c3[nH]c(C(C)(C)C)nc3-c3ccc(F)cc3)nc21 [ralimetinib]
How it was run: as §1

[11] = compound: CC(C)(O)CC(=O)NCCn1ccc2ncnc(Nc3ccc(Oc4cccc(C(F)(F)F)c4)c(Cl)c3)c21
How it was run: as §1

[12] = compound: CC(C)C1=C2N=C(C=C(N2N=C1)NCC3=CC=CC=C3)NCCCCCCN
How it was run: as §1

[13] = compound: CC(C)C[C@@H](C=O)NC(=O)[C@H](CC(C)C)NC(=O)[C@H](CC(C)C)NC(=O)OCc1ccccc1
How it was run: as §1

pinometostat = compound: CC(C)N(C[C@H]1O[C@@H](n2cnc3c(N)ncnc32)[C@H](O)[C@@H]1O)[C@H]1C[C@@H](CCc2nc3cc(C(C)(C)C)ccc3[nH]2)C1 [pinometostat]
How it was run: as §1

[14] = compound: CC1=C(C(CC(=O)N1)C2=CC=C(C=C2)C(F)(F)F)C(=O)NC3=C(C=C4C(=C3)C=NN4)F
How it was run: as §1

[15] = compound: CC1=C(C2=C(C=C1)C(=O)C3=CC=CC=C3N2CCCN)C
How it was run: as §1

Sequence of UniProt Q9NYP7 (Q9NYP7 whole entry, looked up): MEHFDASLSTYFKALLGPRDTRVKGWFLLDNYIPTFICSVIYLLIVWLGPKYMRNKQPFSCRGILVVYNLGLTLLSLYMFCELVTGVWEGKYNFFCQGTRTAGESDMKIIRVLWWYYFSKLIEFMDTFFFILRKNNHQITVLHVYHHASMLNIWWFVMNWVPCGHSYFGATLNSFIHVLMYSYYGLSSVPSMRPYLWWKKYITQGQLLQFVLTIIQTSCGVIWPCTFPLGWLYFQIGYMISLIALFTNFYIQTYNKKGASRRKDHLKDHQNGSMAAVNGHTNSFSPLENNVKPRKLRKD
Sequence of UniProt Q86YN1 (Q86YN1 whole entry, looked up): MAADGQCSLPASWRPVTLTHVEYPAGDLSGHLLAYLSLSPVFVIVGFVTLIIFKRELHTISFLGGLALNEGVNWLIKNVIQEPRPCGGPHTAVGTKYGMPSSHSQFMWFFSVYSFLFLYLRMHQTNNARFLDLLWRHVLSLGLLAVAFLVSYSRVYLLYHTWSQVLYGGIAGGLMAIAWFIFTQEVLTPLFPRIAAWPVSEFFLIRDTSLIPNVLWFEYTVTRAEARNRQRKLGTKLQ
Sequence of UniProt Q6V1X1 (Q6V1X1 whole entry, looked up): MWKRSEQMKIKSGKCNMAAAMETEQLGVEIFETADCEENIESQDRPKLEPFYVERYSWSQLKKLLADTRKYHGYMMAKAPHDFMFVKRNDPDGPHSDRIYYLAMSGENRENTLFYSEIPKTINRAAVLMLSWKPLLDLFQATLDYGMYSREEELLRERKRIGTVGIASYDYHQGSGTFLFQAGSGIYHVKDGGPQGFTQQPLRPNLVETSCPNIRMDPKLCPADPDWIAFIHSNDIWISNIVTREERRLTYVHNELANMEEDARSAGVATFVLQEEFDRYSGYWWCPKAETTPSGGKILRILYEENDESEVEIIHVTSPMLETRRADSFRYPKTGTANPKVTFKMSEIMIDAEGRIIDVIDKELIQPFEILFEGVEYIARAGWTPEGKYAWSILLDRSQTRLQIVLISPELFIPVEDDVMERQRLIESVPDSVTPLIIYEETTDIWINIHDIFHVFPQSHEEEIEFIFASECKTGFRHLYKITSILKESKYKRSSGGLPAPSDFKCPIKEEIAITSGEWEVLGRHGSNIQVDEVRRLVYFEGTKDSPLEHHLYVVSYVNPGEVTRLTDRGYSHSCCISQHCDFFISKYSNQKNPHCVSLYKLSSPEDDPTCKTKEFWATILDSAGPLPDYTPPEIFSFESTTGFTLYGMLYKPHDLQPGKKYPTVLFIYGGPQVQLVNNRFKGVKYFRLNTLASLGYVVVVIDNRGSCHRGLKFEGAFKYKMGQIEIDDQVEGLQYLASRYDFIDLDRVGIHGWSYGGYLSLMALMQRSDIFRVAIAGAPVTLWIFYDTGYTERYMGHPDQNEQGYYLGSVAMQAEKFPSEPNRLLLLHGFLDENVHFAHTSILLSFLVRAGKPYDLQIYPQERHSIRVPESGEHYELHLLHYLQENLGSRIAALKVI
Sequence of UniProt Q5W0V3 (Q5W0V3 whole entry, looked up): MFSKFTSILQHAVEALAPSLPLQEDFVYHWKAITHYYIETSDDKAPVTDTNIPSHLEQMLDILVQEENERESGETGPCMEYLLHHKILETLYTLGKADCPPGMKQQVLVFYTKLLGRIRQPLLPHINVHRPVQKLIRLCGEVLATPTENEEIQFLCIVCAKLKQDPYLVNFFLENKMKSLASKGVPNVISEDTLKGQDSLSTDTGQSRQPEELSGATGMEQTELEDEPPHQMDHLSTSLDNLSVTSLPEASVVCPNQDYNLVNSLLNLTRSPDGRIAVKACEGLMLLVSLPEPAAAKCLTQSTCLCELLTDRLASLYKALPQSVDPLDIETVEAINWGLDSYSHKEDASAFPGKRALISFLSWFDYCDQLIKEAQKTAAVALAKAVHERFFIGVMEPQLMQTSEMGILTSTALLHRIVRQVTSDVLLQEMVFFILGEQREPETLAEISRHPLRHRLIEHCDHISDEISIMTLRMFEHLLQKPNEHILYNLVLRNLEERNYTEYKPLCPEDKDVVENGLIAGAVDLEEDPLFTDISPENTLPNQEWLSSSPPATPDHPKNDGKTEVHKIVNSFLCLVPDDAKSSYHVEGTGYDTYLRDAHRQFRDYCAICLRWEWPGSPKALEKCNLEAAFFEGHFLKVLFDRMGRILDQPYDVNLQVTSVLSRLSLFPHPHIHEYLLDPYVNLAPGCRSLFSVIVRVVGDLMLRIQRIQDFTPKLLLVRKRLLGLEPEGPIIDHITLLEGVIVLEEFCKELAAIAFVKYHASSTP
Sequence of UniProt P09622 (P09622 whole entry, looked up): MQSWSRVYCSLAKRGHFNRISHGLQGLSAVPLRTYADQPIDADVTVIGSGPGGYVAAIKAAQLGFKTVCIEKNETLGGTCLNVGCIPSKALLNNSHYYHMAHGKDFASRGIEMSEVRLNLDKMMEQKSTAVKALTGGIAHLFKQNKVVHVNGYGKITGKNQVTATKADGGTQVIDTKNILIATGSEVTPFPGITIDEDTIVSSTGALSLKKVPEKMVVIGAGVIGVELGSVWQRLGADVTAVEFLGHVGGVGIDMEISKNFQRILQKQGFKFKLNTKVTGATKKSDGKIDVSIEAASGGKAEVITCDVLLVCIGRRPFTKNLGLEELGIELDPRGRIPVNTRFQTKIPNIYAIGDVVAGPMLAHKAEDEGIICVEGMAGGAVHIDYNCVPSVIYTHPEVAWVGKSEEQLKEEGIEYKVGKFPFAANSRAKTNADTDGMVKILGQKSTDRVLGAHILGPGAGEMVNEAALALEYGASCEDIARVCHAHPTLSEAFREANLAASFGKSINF
Sequence of UniProt Q9H777 (Q9H777 whole entry, looked up): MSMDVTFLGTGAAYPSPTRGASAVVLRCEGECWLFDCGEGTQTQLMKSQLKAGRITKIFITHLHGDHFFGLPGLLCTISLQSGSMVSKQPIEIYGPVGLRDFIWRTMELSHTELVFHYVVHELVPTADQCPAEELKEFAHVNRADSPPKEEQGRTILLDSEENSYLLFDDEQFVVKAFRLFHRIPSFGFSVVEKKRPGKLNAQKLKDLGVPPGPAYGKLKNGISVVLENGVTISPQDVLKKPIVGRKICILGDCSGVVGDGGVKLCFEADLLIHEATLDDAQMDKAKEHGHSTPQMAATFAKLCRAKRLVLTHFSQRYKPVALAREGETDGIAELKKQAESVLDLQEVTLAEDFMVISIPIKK
Sequence of UniProt Q9H2P9 (Q9H2P9 whole entry, looked up): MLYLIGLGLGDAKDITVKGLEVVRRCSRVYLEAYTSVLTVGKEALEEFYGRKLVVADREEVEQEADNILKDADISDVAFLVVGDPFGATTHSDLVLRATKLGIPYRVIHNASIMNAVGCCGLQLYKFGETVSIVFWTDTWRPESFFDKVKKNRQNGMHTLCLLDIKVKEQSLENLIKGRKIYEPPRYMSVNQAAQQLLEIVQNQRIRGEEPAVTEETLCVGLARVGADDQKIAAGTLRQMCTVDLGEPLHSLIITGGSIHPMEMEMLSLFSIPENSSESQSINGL
Sequence of UniProt O75822 (O75822 whole entry, looked up): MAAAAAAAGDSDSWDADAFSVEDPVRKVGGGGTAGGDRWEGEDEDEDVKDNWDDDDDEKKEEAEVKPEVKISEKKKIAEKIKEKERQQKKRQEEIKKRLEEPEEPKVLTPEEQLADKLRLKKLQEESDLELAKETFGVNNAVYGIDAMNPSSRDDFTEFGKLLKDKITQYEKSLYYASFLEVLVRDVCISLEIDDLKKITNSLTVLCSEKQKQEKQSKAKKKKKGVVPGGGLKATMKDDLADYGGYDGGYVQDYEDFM
Sequence of UniProt O00148 (O00148 whole entry, looked up): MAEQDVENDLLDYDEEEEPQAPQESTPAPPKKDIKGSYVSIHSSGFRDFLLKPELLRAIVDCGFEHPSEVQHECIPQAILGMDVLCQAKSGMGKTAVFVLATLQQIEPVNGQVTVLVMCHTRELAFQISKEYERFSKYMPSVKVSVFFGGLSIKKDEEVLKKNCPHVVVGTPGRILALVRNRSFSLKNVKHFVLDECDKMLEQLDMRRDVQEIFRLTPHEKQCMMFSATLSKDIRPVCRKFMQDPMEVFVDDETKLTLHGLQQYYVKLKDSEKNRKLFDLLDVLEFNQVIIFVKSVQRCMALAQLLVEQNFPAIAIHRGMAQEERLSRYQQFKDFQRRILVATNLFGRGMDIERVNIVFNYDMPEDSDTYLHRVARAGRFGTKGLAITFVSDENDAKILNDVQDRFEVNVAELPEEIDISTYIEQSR

Row | Target | log2 fold change (erlotinib) | log2 fold change [1] | log2 fold change [2] | log2 fold change [3] | log2 fold change [4] | log2 fold change [5] | log2 fold change [6] | log2 fold change [7] | log2 fold change [8] | log2 fold change [9] | log2 fold change (IRAK-1-4 Inhibitor I) | log2 fold change (ibrutinib) | log2 fold change [10] | log2 fold change (ralimetinib) | log2 fold change [11] | log2 fold change [12] | log2 fold change [13] | log2 fold change (pinometostat) | log2 fold change [14] | log2 fold change [15]
1 | DPH5 isoform 5 (UniProt Q9H2P9) | 0 | 0.054 | 0.093 | 0.037 | 0.022 | 0.03 | 0.041 | 0.005 | 0.004 | 0.052 | 0.036 | 0.025 | -0.01 | -0.018 | -0.053 | 0.045 | -0.071 | -0.009 | 0.022 | 0.027
2 | ELOVL5 isoform 2 (UniProt Q9NYP7) | 0.03 | 0.117 | -0.087 | -0.005 | 0.084 | 0.122 | 0.068 | -0.068 | 0.031 | 0.008 |  | -0.075 | -0.032 | -0.058 | -0.272 | -0.348 | -0.05 |  | -0.027 | 0.002
3 | ELAC1 (UniProt Q9H777) | 0.035 | -0.068 | 0.04 | -0.061 | 0.041 |  |  | -0.021 |  |  | 0.028 |  | 0.027 |  | 0.027 | 0.116 |  | -0.129 | -0.01 | 
4 | EIF3J isoform 2 (UniProt O75822) | 0.094 | -0.093 | 0.029 | 0.005 | 0.14 | -0.042 |  | -0.138 | 0.143 | 0 | 0.052 | 0.014 | -0.071 |  | -0.05 | 0.036 |  | -0.018 | 0.046 | 0.107
5 | DPP8 (UniProt Q6V1X1) | 0.093 | 0.088 | 0.067 | 0 | 0.134 | 0.018 | -0.067 | -0.011 | -0.003 | 0.008 | 0.002 | -0.001 | -0.035 | -0.046 | -0.005 | 0.059 | 0.015 | -0.018 | 0.004 | 0.12
6 | DDX39A (UniProt O00148) | 0.038 | 0.027 | 0.031 | -0.03 | -0.026 | -0.068 | -0.026 | -0.059 | -0.007 | -0.019 | -0.034 | 0.099 | -0.224 | 0.003 | -0.142 | -0.327 (active) | 0.042 | 0.075 | 0.092 | -0.28
7 | FAM160B1 (UniProt Q5W0V3) | 0.034 | 0.085 | 0.012 | -0.007 | 0.019 | 0.037 | -0.005 | 0 | -0.035 | -0.021 | 0.019 | 0.012 | 0.03 | 0.005 | -0.05 | -0.285 (active) | 0.019 | -0.019 | -0.036 | -0.051
8 | DLD (UniProt P09622) | 0.001 | -0.018 | 0.044 | -0.083 | -0.007 | -0.018 | 0.032 | -0.018 | 0.031 | 0.054 | 0.079 | 0.007 | 0.043 | -0.004 | -0.043 | -0.125 | -0.029 | 0.001 | 0.014 | -0.008
9 | DOLPP1 (UniProt Q86YN1) | 0.049 | 0.039 |  | 0.009 | -0.165 | 0.074 | 0.17 | 0.011 | -0.088 | 0.001 | 0.008 | -0.017 | -0.19 | -0.128 |  | -0.045 | -0.154 | -0.056 | 0.016 | 0.036
